Measurements taken from PubChem BioAssay (NCATS).
Inconclusive results are not listed. A call without a number means that no potency is given here. Calls of active or inactive are those of the source. Calls come from the whole dose curve; as a rule, active = well fitted inhibition curve with a large enough effect; inconclusive = small, poorly fitted or top-dose-only effect; inactive = flat fitted curve, though single readings scatter.

Target: Phospholipid hydroperoxide glutathione peroxidase GPX4 (Homo sapiens) (UniProt P36969)
Assay: Primary qHTS Assay for Inhibitors of Recombinant Selenoprotein Glutathione Peroxidase 4 (GPX4) (AID 1845192); note: nearly all actives have a fitted effect of over 65% in size
Details: recombinant GPX4, GR-coupled NADPH fluorescence, 15 min; series mostly up to 50 µM
Summary of the method: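 GR-coupled readout: 100 nM GR, 1 mM GSH, 0.5 mM NADPH; NADPH fluorescence (ex 340/em 450 nm) read at t=0 and after 15 min RT. GPX4 200 nM, preincubated 30 min with compound; substrate 0.5 mM CHP.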

Chain of Phospholipid hydroperoxide glutathione peroxidase GPX4 (Homo sapiens) (P36969 whole entry, looked up): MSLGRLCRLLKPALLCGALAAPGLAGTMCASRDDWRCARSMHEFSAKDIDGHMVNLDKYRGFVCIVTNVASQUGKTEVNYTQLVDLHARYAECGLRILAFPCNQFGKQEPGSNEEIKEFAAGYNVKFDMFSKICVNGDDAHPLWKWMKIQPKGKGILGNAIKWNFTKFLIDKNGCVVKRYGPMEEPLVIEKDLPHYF

Row | Compound | Potency
1 | CCCCCCCCCCCCCCCC[n+]1ccccc1 | inactive
2 | OCCc1ccccc1 | inactive
3 | Nc1ccc2cc3ccc(N)cc3nc2c1 | inactive
4 | C=CC[N+]1([C@H]2C[C@H]3[C@@H]4CC[C@H]5C[C@H](OC(C)=O)[C@@H](N6CCCCC6)C[C@]5(C)[C@H]4CC[C@]3(C)[C@H]2OC(=O)CC)CCCCC1 | inactive
5 | O=C1NC2CCCCN2C12CCN(CCCN1c3ccccc3CCc3ccc(Cl)cc31)CC2 (stereo not given) | inactive
6 | O=[N+]([O-])c1ccc(-c2nc(-c3ccc(F)cc3)c(-c3ccncc3)[nH]2)cc1 | inactive
7 | CCC(=O)O[C@H]1[C@H](O[C@@H]2[C@@H](C)[C@H](O[C@H]3C[C@@](C)(OC)[C@@H](O)[C@H](C)O3)[C@@H](C)C(=O)O[C@H](CC)[C@@](C)(O)[C@H](O)[C@@H](C)C(=O)[C@H](C)C[C@@]2(C)O)O[C@H](C)C[C@@H]1N(C)C | inactive
8 | COC(=O)C1=C(C)NC(COC(N)=O)=C(C(=O)OC(C)C)C1c1cccc(Cl)c1Cl (stereo not given) | inactive
9 | CC(C)N(CCC(=O)c1ccc2ccccc2c1)Cc1ccccc1 | inactive
10 | COc1c(C)c2c(c(O)c1C/C=C(\C)CCC(=O)OCCN1CCOCC1)C(=O)OC2 | inactive
